This is a sample that favours compounds with a hit; in the whole collection about 2% have one here.
KCNH2 3.1 inh = KCNH2 3.1 (human) potassium channel inhibition; U2OS KCNH2 3.1, thallium flux FluxOr; active compounds read low; activity change, % (tested at about 1.8 µM); 340,000 compounds, 0.95% hits;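 active = maximum activity change below -70%; inconclusive = maximum activity change from -70% to -50%; inactive = maximum activity change above -50%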;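 note: thallium influx rate constant from kinetic fluorescence after stimulation buffer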
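Steps: virus added to U2OS suspension (4 h, RT, dark); medium with 10% FBS added, cells plated, 37 C overnight; FluxOr/Red40 loading buffer 45 min RT; stimulation buffer, 2 min kinetic read; rate constant normalized.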
KDM4E inh = blocks human JMJD2E demethylase activity; 230,000 compounds, 1.6% hits; Potency, µM (series often up to 57.1 µM), for inactives: at the highest dose activity change, negative = inhibition, hits mostly inhibitors; AID 2147; JMJD2E catalytic domain, FDH-coupled NADH fluorescence (FDH is formaldehyde dehydrogenase); B2RXH2; active = well fitted inhibition curve with a large enough effect, not every such curve was filed as active; inconclusive = small, poorly fitted or top-dose-only effect, or another doubt; inactive = no such curve, though single readings can be large or run the other way;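 note: potency is the fitted concentration of half-maximal effect; 0% = wells with enzyme and -100% = buffer wells without enzyme; nearly all actives have a fitted effect of over 50% in size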
KCNH2 WT inh = inhibitors of human wildtype KCNH2 potassium channel | Q12809 | activity change, % at 1.84 µM | U2OS, BacMam KCNH2, thallium flux FluxOr; active compounds read low | 340,000 compounds, 0.37% hits;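 active = maximum activity change below -70%; inconclusive = maximum activity change between -70% and -50%; inactive = maximum activity change above -50%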
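U2OS cells were transduced with wild-type KCNH2 virus (2.03 x 10^8 / mL) for 4 h at room temperature, then cultured overnight at 37 C. Thallium flux was read with FluxOr dye. Rate constants were normalized to DMSO controls.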
Six1-Eya2 blk = inhibitors of human Six1/Eya2 interaction | AlphaScreen GST-Six1/His-Eya2 binding, biochemical; active compounds read low | activity change, % (test concentration not listed) | AID 651725 | 360,000 compounds, 0.56% hits
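Six1/Eya2 binding was read as AlphaScreen signal after compounds were pinned into GST-Six1 plus His-tagged Eya2 (5X stock 250/500 nM) in pH 8.0 Tris/NaCl/TCEP buffer, beads added, then incubated 1 h, 37 C, dark.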
CtBP-E1A inh = blocks the CtBP interaction with E1A; activity change, % (test concentration not listed); AlphaScreen GST-E1A/His-CtBP binding, 1536-well; active compounds read low; 340,000 compounds, 0.49% hits
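In 5 uL wells, 23 nL compound meets equimolar GST-E1A and His-CtBP (5X stock 125 nM each) for 2 h, 37 °C. Beads (5X, 50 ug/mL) then 1 h, 37 °C, dark.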
* hit, by the source's call; i = inactive; ? = inconclusive; · = no result shown. Cut-off read from the data, not from the text of the source, unless noted: active = activity change below about -65%; inconclusive = mostly about -30% to -63%; inactive = weaker than that. Unless noted, % is set by controls: 0 for no effect and ±100 for the full control effect.

SMILES	KCNH2 3.1 inh	KDM4E inh	KCNH2 WT inh	Six1-Eya2 blk	CtBP-E1A inh
O=[N+]([O-])c1ccccc1CNCCc1ccc(F)cc1	-4	?	37	-5	8
CCOC(=O)CNC(=O)N1Cc2cc(N3CCOCC3)ccc2-n2nncc2C1	·	·	·	2	4
O=C(CSC1c2ccccc2-c2ccccc21)N/N=C/c1ccccc1O	-20	25µM*	3	-27	-28
O=C(O[C@@H]1Cc2c(O)cc(O)cc2O[C@@H]1c1cc(O)c(O)c(O)c1)c1cc(O)c(O)c(O)c1	·	8.9µM*	·	·	·
COC(=O)C1=C(c2cccc(OC)c2OC)C[C@@H]2CC[C@H]1N2C(=O)NCCO	-1	·	5	34	2
CSc1ccc(CN2CCN(c3ccccc3C)CC2)cc1	-114*	·	-129*	-5	-6
Cc1ccc(OCC(=O)N2CCCC(N3CCN(c4ccc(F)cc4)CC3)C2)cc1 (stereo unspecified)	-86*	·	-43	-5	-2
C1=C(c2c[nH]c3ccccc23)CCNC1	·	25µM*	·	·	·
COc1ccc2nc(/N=C/c3c(O)n(-c4cccc(Cl)c4)c(=O)[nH]c3=O)sc2c1	-10	1%	13	-71*	?
COC(=O)C1=C(c2ccc(OC(F)(F)F)cc2)C[C@@H]2CC[C@H]1N2C(=O)N1CCC(C)CC1	-15	·	22	0	8
CCOc1ccc(N2C(=O)/C(=C\c3cccs3)C(=O)NC2=S)cc1	8	-4%	12	1	0
CCCCCSc1cc(O)c(C(CNC)C(C)C)cc1OC (stereo unspecified)	-2	2%	3	-21	9
c1ccc2c(c1)[nH]c1cnccc12	-2	?	5	-2	7
Nc1ccc(CCN2CCCC2)cc1	-17	·	-9	-2	·
CC(C)c1cc2c(c(O)c1O)[C@]1(C(=O)O)CCCC(C)(C)C1CC2 (stereo partly specified)	·	13µM*	·	·	·
CSc1ncc(/C=C2/C(=O)NC(=O)N(c3ccc(C)cc3)C2=O)cn1	-12	?	i	0	-7
CCCCC(=O)N/N=C/c1c(O)n(-c2cccc3ccccc23)c(=O)[nH]c1=O	7	?	-5	-71*	·
O=S1(=O)CCN(CCc2c[nH]c3ccccc23)CC1	-14	5%	3	4	15
CCCN(CCC)CCc1ccc(O)c(O)c1	·	20µM*	·	·	·
CCCCCCn1c(O)c(C=NC2CCN(Cc3ccccc3)CC2)c(=O)[nH]c1=O	-95*	0%	-1	6	-2
O=P(O)(O)/C=C(\Cl)c1ccccc1	8	6%	-2	0	0
NC(=S)/N=C/c1c(O)[nH]c(=O)[nH]c1=O	-2	?	-19	3	·
Brc1ccccc1OCCCN1CCOCC1	-16	?	-24	2	7
COc1cc2c(c(OC)c1OC)-c1ccc(O)cc1C(NC(C)=O)CC2 (stereo unspecified)	6	·	2	0	-2
Cc1ccc(CN2CCN(Cc3ccccc3F)CC2)cc1	11	13µM*	·	0	·
SMILES	KCNH2 3.1 inh	KDM4E inh	KCNH2 WT inh	Six1-Eya2 blk	CtBP-E1A inh
CCOC(=O)C1(CCc2ccccc2)CCN(Cc2ccc3c(c2)OCCO3)CC1	-113*	-15%	-43	-9	-17
Cc1nn(Cc2ccccc2)c(Cl)c1C(=O)OC(C)C(=O)Nc1ccc(F)cc1Cl (stereo unspecified)	-16	-5%	-1	8	4
O=C(O)C1=CCCN(CCOC(c2ccc(C(F)(F)F)cc2)c2ccc(C(F)(F)F)cc2)C1	·	-6%	·	·	·
NCC(O)c1cc(O)c(O)cc1F (stereo unspecified)	-24	14µM*	1	4	6
O=c1[nH]c(=O)n(-c2ccc(F)cc2)c(O)c1C=Nc1ccccc1N1CCCC1	8	-4%	-2	0	-2
NNC(=O)c1ccc(O)cc1	-3	5%	-21	4	·
COc1ccccc1N1C(=O)NC(=O)C2(Cc3cc(C)ccc3N(C)C2)C1=O (stereo unspecified)	0	3%	-124*	-7	0
COc1ccc(C[C@H]2NC[C@H](O)[C@H]2OC(C)=O)cc1	6	·	0	3	3
COc1cc(C=C(C#N)C#N)cc(O)c1O	·	11µM*	·	·	·
O=C1Nc2cc(C(=O)N3CCC4(CC3)OCCO4)ccc2S/C1=C\c1ccccc1	-1	·	-5	-1	-3
N#CC(=Cc1ccc(O)c(O)c1)C(N)=S	·	8.9µM*	·	·	·
NC(Cc1ccc(Cl)cc1)c1csc(Nc2cnccn2)n1 (stereo unspecified)	·	·	·	-72*	?
CC(=O)Nc1cc(Cl)c(N=Cc2ccc(O)cc2O)cc1Cl	-13	?	-2	-10	14
O=C(c1cn(Cc2ccccc2)c2ccccc12)C1CC1	-4	-1%	3	3	24
Fc1ccc(C(OCCN2CCCC2)c2ccc(Br)cc2)cc1 (stereo unspecified)	-72*	-17%	?	-10	-1
CC(C)c1ccc(-n2c(O)c(/C=N/NC(=O)c3ccncc3)c(=O)[nH]c2=O)cc1	13	?	-3	?	?
Brc1c(NC2=NCCN2)ccc2nccnc12	·	20µM*	·	·	·
COC(=O)C1=C(c2cccc(OC)c2OC)C[C@@H]2CC[C@H]1N2C(=O)NCCS(C)=O (stereo partly specified)	6	·	-163*	1	·
Cc1c2ccncc2c(C)c2c1[nH]c1ccccc12	28	13µM*	9	-2	8
O=C(N/N=C/c1c(O)n(CCc2ccccc2)c(=O)[nH]c1=O)c1ccccc1	7	?	4	-20	-20
CCOc1ccc(N2C(=O)NC(=O)/C(=C/c3cnc(SC)nc3)C2=O)cc1	-29	35µM*	-10	7	-1
O=C(N/N=C/c1c(O)n(Cc2ccco2)c(=O)[nH]c1=O)c1ccccc1O	2	?	1	-87*	-89*

Bioassay records: PubChem BioAssay, National Center for Advancing Translational Sciences (NCATS)
